An excerpt weighted towards active compounds, which were near 6% of everything screened.
D1 potentiator = human D1 dopamine receptor positive modulation. AID 504651. P21728. potentiation, % at 10 µM. HEK293 TREx D1 cells, calcium flux, dopamine EC20 potentiation. 0.036% of 360,000 active; in the data active = potentiation above about 30%; note: 0% is about no effect
D1 ag = agonists of human D1 dopamine receptor | P21728 | HEK293 T-REx D1 cells, calcium flux, agonist mode | activation, % at 2 µM | 1% of 360,000 active | AID 504660; in the data active = activation above about 30%; note: 0% is about no effect
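Inducible HEK293 T-REx D1 cells, force-coupled to calcium signalling, were plated at 4000 cells/well with tetracycline and held overnight at 30 C. After no-wash calcium dye loading, compound-evoked calcium rise over 180 s flagged agonists.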
D3 ag = activates the human D3 dopamine receptor; P35462; D3R DiscoveRx beta-arrestin cells, luminescence, 90 min; max activation, %; 0.58% of 410,000 active; AID 652048; in the data active = max activation above about 30%; note: 0% is about no effect
Target sequence (P35462 whole entry, looked up): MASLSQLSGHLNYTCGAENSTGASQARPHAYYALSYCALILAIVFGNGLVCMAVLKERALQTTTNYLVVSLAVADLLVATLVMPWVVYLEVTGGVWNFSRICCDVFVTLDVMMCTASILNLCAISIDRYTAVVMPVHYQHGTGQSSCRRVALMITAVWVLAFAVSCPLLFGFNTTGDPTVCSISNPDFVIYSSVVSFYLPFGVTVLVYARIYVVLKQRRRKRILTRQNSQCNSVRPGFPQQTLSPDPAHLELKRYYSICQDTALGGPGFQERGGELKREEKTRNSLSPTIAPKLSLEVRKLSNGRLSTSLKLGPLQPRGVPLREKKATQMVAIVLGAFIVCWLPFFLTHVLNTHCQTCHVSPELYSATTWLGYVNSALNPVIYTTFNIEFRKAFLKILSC
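Agonist-mode cell screen: cells plated at 1500/well and incubated overnight at 37 °C, then exposed to library compounds for 90 min at 37 °C. Detection reagent was added for 30–60 min at room temperature, and luminescence was read.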
D1 antag = antagonists of human D1 dopamine receptor. P21728. HEK293 TREx D1 cells, calcium flux, dopamine EC80; active compounds read low. activity change, negative = inhibition, % at 10 µM. 3.2% of 360,000 active. AID 504652; in the data active = activity change below about -30%; note: % is set by controls: 0 for no effect and ±100 for the full control effect
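After overnight tetracycline induction at 30 C, force-coupled D1 HEK293 cells took up a no-wash calcium dye at room temperature. Compounds were added and monitored 180 s, and the response to EC80 dopamine was then recorded.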
D3 antag = antagonists of human D3 dopamine receptor; P35462; D3R cells, DiscoveRx beta-arrestin luminescence, antagonist mode; active compounds read low; max response, negative = inhibition, %; 2.5% of 360,000 active; AID 652054; in the data active = max response below about -50%; inconclusive = no clear call, values can overlap the other calls; note: % is set by controls: 0 for no effect and ±100 for the full control effect
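Cells expressing the human receptor were seeded at 1500 cells/well, incubated overnight at 37 degrees C in 5% CO2, then exposed to library compounds with dopamine controls for 90 minutes at 37 degrees C before luminescent detection.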
An asterisk follows results filed as active; ! = a repeat was not active.

Results for O=c1c2ccccc2sn1-c1ccccc1F ?
D3 ag: -14; D3 antag: inconclusive

What do the screens show for `O=C1CN(C(=O)COc2ccccc2)C(c2ccc(F)cc2)c2cc(Br)ccc2N1` (stereo not given)?
D1 potentiator: 3; D1 ag: 1; D3 ag: 2; D1 antag: 8

How did CCN(CC)S(=O)(=O)c1ccc(N2CCN(CCO)CC2)nc1 do in these assays?
D1 potentiator: -7; D1 ag: 2; D3 ag: 2; D1 antag: -71*; D3 antag: 4

Results for O=C(CCN1CCc2ccccc2C1)Nc1cccc(F)c1 ?
D1 potentiator: -8; D1 ag: 9; D3 ag: -10; D1 antag: 0; D3 antag: -66*

Results for CC(=O)N1CCN(Cc2nc3scc(-c4ccccc4)c3c(=O)[nH]2)CC1 ?
D1 potentiator: -6; D1 ag: -1; D3 ag: -2; D1 antag: -8; D3 antag: -10

What do the screens show for `COc1ccccc1/C=C/c1ccc2cccc(O)c2n1`?
D1 potentiator: 4; D1 ag: 3; D3 ag: -17; D1 antag: 0; D3 antag: -12

What do the screens show for `CCOC(=O)C1(C)CCCCCN1C(=O)c1csnn1` (stereo not given)?
D3 ag: -4; D3 antag: -19

Results for NC(=O)c1ncn([C@@H]2O[C@H](CNS(=O)(=O)c3cc4ccccc4s3)[C@@H](O)[C@H]2O)n1 ?
D3 ag: 16; D3 antag: -2

How did O=C(CSc1nnnn1-c1cccc2c1CCCC2)N1CCCC1 do in these assays?
D1 potentiator: -5; D1 ag: 38*; D3 ag: -2; D1 antag: 3; D3 antag: 3

Results for Clc1ccc(CN2CCC(c3ccccc3)CC2)cc1 ?
D1 potentiator: 12; D1 ag: 2; D3 ag: 1; D1 antag: -3; D3 antag: -131*

How did O=c1n(CCCN2CCN(c3cccc(Cl)c3)CC2)nc2ccccn12 do in these assays?
D1 potentiator: -5; D1 ag: 0; D3 ag: -72; D1 antag: 7; D3 antag: -93*

What do the screens show for `Cc1ccc(C)c(Nc2c([N+](=O)[O-])ccc3nonc23)c1`?
D1 potentiator: 5; D1 ag: 108*; D3 ag: 2; D1 antag: 66; D3 antag: 3

What do the screens show for `CCn1ccnc1CN(C)C(=O)c1cc(COc2ccc(OC)c3ccccc23)on1`?
D1 potentiator: -2; D1 ag: 8; D3 ag: 2; D1 antag: -2; D3 antag: 16

How did Cc1ccc(C)c(NC(=O)N2CCN3CCCCC3C2)c1 (stereo not given) do in these assays?
D1 potentiator: -1; D1 ag: 2; D3 ag: -5; D1 antag: 6

What do the screens show for `COc1ccc(CN(C)C(=O)c2ccncc2)c(OC)c1`?
D1 potentiator: -4; D1 ag: 3; D3 ag: 5; D1 antag: -21; D3 antag: 12

Results for O=[N+]([O-])c1cccc(OCCN2CCC(Cc3ccccc3)CC2)c1 ?
D1 potentiator: -8; D1 ag: 19; D3 ag: -21; D1 antag: -24; D3 antag: -102*

How did O=C(/C=C/c1ccccc1)NC1CC2CCCC(C1)N2Cc1ccccc1 (stereo not given) do in these assays?
D1 potentiator: -10; D1 ag: 2; D1 antag: -96*

How did CC(C)(C)C(C(=O)NCc1ccccc1)N1CCN(CCN2CCOCC2)CC1 (stereo not given) do in these assays?
D3 ag: -18; D3 antag: -64*

Results for O=C(Nc1nc(-c2cc3ccccc3oc2=O)cs1)c1ccco1 ?
D1 potentiator: -8; D1 ag: -1; D3 ag: 0; D1 antag: -64*; D3 antag: 18

How did Cc1ccc(O)c(NC(=O)c2onc(C)c2Cl)c1 do in these assays?
D1 potentiator: -2; D1 ag: -1; D3 ag: 1; D1 antag: -17; D3 antag: 6

How did Cc1onc(-c2c(F)cccc2Cl)c1C(=O)OCC(=O)Nc1cccc(S(=O)(=O)N(C)C)c1 do in these assays?
D3 ag: -26; D3 antag: -97*

What do the screens show for `CC(=O)c1ccc(NC(=O)C2=CC(c3ccc4c(c3)OCO4)=NS(=O)(=O)N2C)cc1`?
D1 potentiator: 1; D1 ag: 33*!; D3 ag: -7; D1 antag: -15; D3 antag: -1

What do the screens show for `CCn1nc(C(=O)OCC(=O)NCC(C)C)c2ccccc2c1=O`?
D1 potentiator: 3; D1 ag: 1; D3 ag: 10; D1 antag: 6; D3 antag: -1

What do the screens show for `COc1ccccc1N1CCN(C(c2ccc(N(C)C)cc2)c2nnnn2CCc2ccccc2)CC1` (stereo not given)?
D1 potentiator: -5; D1 ag: 9; D3 ag: 1; D1 antag: 2; D3 antag: -51*

What do the screens show for `O=[N+]([O-])c1cccc(Cl)c1NCCNS(=O)(=O)c1ccccc1`?
D1 potentiator: -2; D1 ag: 5; D3 ag: 3; D1 antag: 12; D3 antag: -56*

What do the screens show for `O=C(Nc1ccc(F)cc1F)c1cc(-c2ccccc2O)no1`?
D1 potentiator: -3; D1 ag: -1; D3 ag: -11; D1 antag: -3

Results for Cc1cc(CNC(=O)c2cccc(OC3CCN(S(=O)(=O)N(C)C)CC3)c2)on1 ?
D1 potentiator: -10; D1 ag: 9; D3 ag: -8; D1 antag: -39*; D3 antag: 17

Results for COc1ccc(-c2nc3n(n2)C(c2ccccc2F)C(C(=O)Nc2cccnc2)=C(C)N3)cc1OC (stereo not given) ?
D1 potentiator: -1; D1 ag: 0; D3 ag: -14; D1 antag: -2

Results for CC(=O)N(C1CC(C)C(C#N)(C#N)C1(C#N)C#N)N(C)C (stereo not given) ?
D1 potentiator: 5; D1 ag: 3; D3 ag: -18; D1 antag: 4; D3 antag: -71*

How did Cc1nn(CCC(=O)N2CCN(c3ccccc3)CC2)c(C)c1S(=O)(=O)N1CCCC1 do in these assays?
D1 potentiator: 0; D1 ag: -1; D3 ag: -17; D1 antag: -1

Results for O=C(OCn1ncc(Cl)c(Cl)c1=O)c1ccccc1Cl ?
D1 potentiator: -3; D1 ag: 3; D3 ag: -9; D1 antag: -7; D3 antag: -70*

Results for O=C(COc1ccc([N+](=O)[O-])cc1)Nc1ccccc1C(=O)NC1CC1 ?
D1 potentiator: -2; D1 ag: 2; D3 ag: 6; D1 antag: -5; D3 antag: -5

Screening results: PubChem, National Center for Advancing Translational Sciences (NCATS)
